# Experimental data published in PubChem BioAssay AID1159580 (chemical genetic matrix, 2015).
# Out of some 5,500 compounds screened, about 2,000 (36%) were called active. Not shown: some 18% with an inconclusive outcome. The list shows a part of the results. A number with no mark means an inactive call. Rule as the data show it: active = normalized growth mostly below about 0.91 (no sharp cut-off); inconclusive = no clear call, values can overlap the other calls; inactive = mostly above about 0.92.
# Assay: chemical genetic growth profiling, strain panel (AID 1159580);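 also: tested at 20 µM; growth read once vehicle control cultures reached saturation at 30 °C; 1 = growth at the plate median or of vehicle wells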
# Details: S. cerevisiae deletion strains, growth OD
# [1] = locus YDL101C, strain DUN1, stronger effect = lower value
# [2] = locus YHR030C, strain SLT2, stronger effect = lower value
smiles,measurement,setting,value
CC(C)(C)C1=CC(=O)C=C(C(C)(C)C)C1=O,normalized growth,"locus YAL013W, strain DEP1, stronger effect = lower value",1.03
same,normalized growth,"locus YBR229C, strain ROT2, stronger effect = lower value",1.04
same,normalized growth,[1],0.997
same,normalized growth,"locus YDL134C, strain PPH21, stronger effect = lower value",1.01
same,normalized growth,"locus YDR150W, strain NUM1, stronger effect = lower value",0.979
same,normalized growth,"locus YEL061C, strain CIN8, stronger effect = lower value",1
same,normalized growth,"locus YGR078C, strain PAC10, stronger effect = lower value",1.01
same,normalized growth,[2],0.996
same,normalized growth,"locus YHR087W, strain rtc3, stronger effect = lower value",1
same,normalized growth,"locus YJR043C, strain POL32, stronger effect = lower value",1.02
same,normalized growth,"locus YJR075W, strain HOC1, stronger effect = lower value",1.01
same,normalized growth,"locus YLR039C, strain RIC1, stronger effect = lower value",1.03
same,normalized growth,"locus YLR058C, strain SHM2 (second series), stronger effect = lower value",1.02
same,normalized growth,"locus YLR085C, strain ARP6, stronger effect = lower value",1.05
same,normalized growth,"locus YLR262C, strain YPT6, stronger effect = lower value",1
same,normalized growth,"locus YML094W, strain GIM5, stronger effect = lower value",1.01
same,normalized growth,"locus YMR219W, strain ESC1, stronger effect = lower value",1.01
same,normalized growth,"locus YMR263W, strain SAP30, stronger effect = lower value",1.02
same,normalized growth,"locus YMR307W, strain GAS1, stronger effect = lower value",1.02
same,normalized growth,"locus YNL153C, strain GIM3, stronger effect = lower value",1.03
same,normalized growth,"locus YNL298W, strain CLA4 (second series), stronger effect = lower value",1.03
same,normalized growth,"locus YNL322C, strain KRE1, stronger effect = lower value",1
same,normalized growth,"locus YNR030W, strain Alg12, stronger effect = lower value",1.03
same,normalized growth,"locus YOL006C, strain TOP1, stronger effect = lower value",1.05
same,normalized growth,"locus YPL055C, strain LGE1, stronger effect = lower value",1.02
same,normalized growth,"locus YPL241C, strain CIN2, stronger effect = lower value",0.999
same,normalized growth,"locus YPR135W, strain CTF4, stronger effect = lower value",1.07
CN1/C(=C/C=C/c2ccc3ccccc3[n+]2C)C=Cc2ccccc21,normalized growth,"locus YAR019C, strain CDC15, stronger effect = lower value",0.675 (active)
same,normalized growth,"locus YBL105C, strain PKC1, stronger effect = lower value",0.837 (active)
same,normalized growth,"locus YBR135W, strain CKS1, stronger effect = lower value",0.901
same,normalized growth,"locus YBR136W, strain MEC1, stronger effect = lower value",0.893 (active)
same,normalized growth,"locus YBR160W, strain CDC28, stronger effect = lower value",0.919
same,normalized growth,"locus YDL017W, strain CDC7, stronger effect = lower value",0.903 (active)
same,normalized growth,"locus YDL028C, strain MPS1, stronger effect = lower value",0.928
same,normalized growth,[1],0.362 (active)
same,normalized growth,"locus YDL108W, strain KIN28, stronger effect = lower value",0.912
same,normalized growth,"locus YDL132W, strain cdc53, stronger effect = lower value",0.653 (active)
same,normalized growth,"locus YDL214C, strain PRR2, stronger effect = lower value",0.185 (active)
same,normalized growth,"locus YDR052C, strain DBF4, stronger effect = lower value",0.889 (active)
same,normalized growth,"locus YDR054C, strain cdc34, stronger effect = lower value",0.581 (active)
same,normalized growth,"locus YDR226W, strain ADK1, stronger effect = lower value",0.961
same,normalized growth,"locus YDR477W, strain SNF1, stronger effect = lower value",0.226 (active)
same,normalized growth,"locus YER123W, strain YCK3, stronger effect = lower value",0.204 (active)
same,normalized growth,"locus YER133W, strain GLC7, stronger effect = lower value",0.18 (active)
same,normalized growth,"locus YFL009W, strain cdc4, stronger effect = lower value",0.684 (active)
same,normalized growth,"locus YFL029C, strain CAK1, stronger effect = lower value",0.603 (active)
same,normalized growth,"locus YFR003C, strain YPI1, stronger effect = lower value",0.883 (active)
same,normalized growth,"locus YFR019W, strain FAB1, stronger effect = lower value",0.217 (active)
same,normalized growth,"locus YFR028C, strain CDC14, stronger effect = lower value",0.885 (active)
same,normalized growth,"locus YGR040W, strain KSS1, stronger effect = lower value",0.215 (active)
same,normalized growth,"locus YGR052W, strain FMP48, stronger effect = lower value",0.212 (active)
same,normalized growth,"locus YGR092W, strain DBF2, stronger effect = lower value",0.148 (active)
same,normalized growth,[2],0.177 (active)
same,normalized growth,"locus YHR079C, strain IRE1, stronger effect = lower value",0.182 (active)
same,normalized growth,"locus YHR082C, strain KSP1, stronger effect = lower value",0.224 (active)
same,normalized growth,"locus YHR205W, strain SCH9, stronger effect = lower value",0.132 (active)
same,normalized growth,"locus YIL147C, strain SLN1, stronger effect = lower value",0.905
same,normalized growth,"locus YJL095W, strain BCK1, stronger effect = lower value",0.208 (active)
same,normalized growth,"locus YJL157C, strain FAR1, stronger effect = lower value",0.174 (active)
same,normalized growth,"locus YJR016C, strain ILV3, stronger effect = lower value",0.828 (active)
same,normalized growth,"locus YJR066W, strain TOR1 (second series), stronger effect = lower value",0.196 (active)
same,normalized growth,"locus YJR066W, strain TOR1, stronger effect = lower value",0.197 (active)
same,normalized growth,"locus YKL048C, strain ELM1, stronger effect = lower value",0.291 (active)
same,normalized growth,"locus YKL067W, strain YNK1, stronger effect = lower value",0.162 (active)
same,normalized growth,"locus YKL101W, strain HSL1, stronger effect = lower value",0.199 (active)
same,normalized growth,"locus YKL193C, strain SDS22, stronger effect = lower value",0.655 (active)
same,normalized growth,"locus YKL203C, strain TOR2, stronger effect = lower value",0.209 (active)
same,normalized growth,"locus YLR113W, strain HOG1, stronger effect = lower value",0.29 (active)
same,normalized growth,"locus YLR133W, strain CKI1, stronger effect = lower value",0.341 (active)
same,normalized growth,"locus YLR403W, strain SFP1, stronger effect = lower value",0.0454 (active)
same,normalized growth,"locus YML070W, strain DAK1, stronger effect = lower value",0.209 (active)
same,normalized growth,"locus YMR001C, strain CDC5, stronger effect = lower value",0.816 (active)
same,normalized growth,"locus YMR205C, strain PFK2 (second series), stronger effect = lower value",0.325 (active)
same,normalized growth,"locus YNL006W, strain LST8, stronger effect = lower value",0.793 (active)
same,normalized growth,"locus YNL020C, strain ARK1, stronger effect = lower value",0.243 (active)
same,normalized growth,"locus YNL161W, strain CBK1, stronger effect = lower value",0.658 (active)
same,normalized growth,"locus YNL183C, strain NPR1, stronger effect = lower value",0.197 (active)
same,normalized growth,"locus YNL207W, strain RIO2, stronger effect = lower value",0.528 (active)
same,normalized growth,"locus YNL222W, strain SSU72, stronger effect = lower value",0.708 (active)
same,normalized growth,"locus YNL307C, strain MCK1 (second series), stronger effect = lower value",0.189 (active)
same,normalized growth,"locus YOL136C, strain PFK27, stronger effect = lower value",0.188 (active)
same,normalized growth,"locus YOR061W, strain CKA2, stronger effect = lower value",0.181 (active)
same,normalized growth,"locus YOR119C, strain RIO1, stronger effect = lower value",0.221 (active)
same,normalized growth,"locus YOR231W, strain MKK1, stronger effect = lower value",0.198 (active)
same,normalized growth,"locus YOR329C, strain SCD5, stronger effect = lower value",0.702 (active)
same,normalized growth,"locus YPL031C, strain PHO85, stronger effect = lower value",0.198 (active)
same,normalized growth,"locus YPL153C, strain RAD53, stronger effect = lower value",0.178 (active)
same,normalized growth,"locus YPL204W, strain HRR25, stronger effect = lower value",0.177 (active)
same,normalized growth,"locus YPL209C, strain IPL1, stronger effect = lower value",0.748 (active)
same,normalized growth,"locus YPL256C, strain CLN2, stronger effect = lower value",0.25 (active)
same,normalized growth,"locus YPR025C, strain CCL1, stronger effect = lower value",0.821 (active)
same,normalized growth,"locus YPR106W, strain ISR1, stronger effect = lower value",0.929
same,normalized growth,"locus YPR111W, strain DBF20, stronger effect = lower value",0.902
same,normalized growth,"strain NNK1, stronger effect = lower value",0.536 (active)
same,normalized growth,"strain TSCII, stronger effect = lower value",0.604 (active)
